# MCF10A rerep: inducers of DNA re-replication in MCF 10A breast cells; MCF 10A DNA re-replication, Hoechst nuclear intensity, 48 h; Potency, µM (titrated, usually from 46.1 µM), without a hit: top-dose activity, positive = re-replication, most hits filed as activators; hit rate 2.9% among 350,000; AID 624296; further: % of control where 0% means no effect; nearly all actives have a fitted effect of over 50% in size
# SW480 rereplic: induces DNA re-replication in SW480 colon adenocarcinoma cells | SW480 DNA re-replication, Hoechst DNA content imaging, 48 h | Potency, µM (top dose mostly 46.1 µM), for the others: at the top dose re-replication activation, most hits filed as activators | hit rate 1.8% among 340,000; further: % of control where 0% means no effect; nearly all actives have a fitted effect of over 55% in size
#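 Quantitative HTS format with DMSO vehicle controls; 48 hr drug incubation at 37 C, then 40 min Hoechst staining and scanning imager measurement at 405 nm excitation.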
# HT1080 IDH1KD tx: HT-1080 IDH1 knockdown cell toxicity (counter line); HT-1080 IDH1 knockdown viability, ATP luminescence, 48 h; Potency, µM (top dose mostly 46.1 µM), without a hit: top-dose activity, negative = toxicity, usual class: cytotoxic; hit rate 2% among 360,000; AID 686971;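 further: 0% = DMSO wells and -100% = cell-free medium wells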
#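 Knockdown cells (IDH1KD HT-1080) received compounds 2 h after plating at 750 cells/well and were kept 48 h at 37 °C in 5% FBS RPMI. A CellTiter-Glo luminescence read gave % activity for curve fitting.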
# KB-3-1 cytotox: KB-3-1 parental cell cytotoxicity; Potency, µM (series often up to 46.1 µM), hits mostly cytotoxic; AID 1347075; KB-3-1 viability, CellTiter-Glo ATP luminescence, 72 h; hit rate 1.4% among 400,000; further: on the % scale 0 is the no-effect control and ±100 the full control effect; nearly all actives have a fitted effect of over 60% in size
#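 Here the drug-naive KB-3-1 line serves as comparator for MDR sub-line selectivity; cells received compound titrations, 72 h at 37 °C, then CellTiter-Glo readout.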
# HT1080-NT tox: kills 2HG-producing HT-1080-NT fibrosarcoma cells; hit rate 1.6% among 360,000; AID 686970; HT-1080-NT fibrosarcoma viability, CellTiter-Glo ATP luminescence, 48 h; Potency, µM (titrated, usually from 46.1 µM), inactives show at the highest dose activity, negative = less viability, most hits filed as cytotoxic;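 further: NT is the 2HG producing partner of a matched IDH1 knockdown line; 0% = DMSO-treated cells and -100% = media-only wells without cells; nearly all actives have a fitted effect of over 55% in size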
#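 Compounds were tested in concentration-response format on HT-1080-NT cells for 48 hours at 37 degrees C. Cell viability came from CellTiter-Glo luminescence; curves were classified by r2, response magnitude and activity.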
# KB-V1 MDR tox: kills drug-selected multidrug resistant KB-V1 cells. Potency, µM (highest dose often 46.1 µM), actives largely listed as cytotoxic. KB-V1 MDR cells viability, CellTiter-Glo, 72 h. hit rate 3.4% among 400,000; further: on the % scale 0 is the no-effect control and ±100 the full control effect; nearly all actives have a fitted effect of over 60% in size
#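 Cells of the MDR subline KB-V1 are plated, dosed with compound at multiple concentrations, and incubated 72 h at 37 degrees C; CellTiter-Glo is then added and luminescence read after 10 min.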
# * = called active by the depositor; i = inactive; ? = inconclusive; nt = no result shown. Most compounds without a hit are left out; they make up all but 8% or so of the library. The call rests on the fitted dose curve; in most records, active means well fitted curve in the direction sought with a large enough effect; inconclusive means small, poorly fitted or top-dose-only effect, or another doubt; inactive means no such curve, though single readings can be large; an effect the other way counts as inactive or inconclusive. Potency means the concentration at half of the fitted maximal effect.
SMILES,MCF10A rerep,SW480 rereplic,HT1080 IDH1KD tx,KB-3-1 cytotox,HT1080-NT tox,KB-V1 MDR tox
COc1ccc(/C=C/C(=O)O/N=C(\N)c2cccnc2)cc1OC,9%,-18%,6%,i,10%,i
O=C(c1ccc(CN2CCc3ccccc3C2)cc1)N1CCN(c2ccc(F)cc2)CC1,7.3µM*,-10%,-13%,?,-5%,?
Cc1cc(C2=NNC(=NC3CC3)SC2)c(C)n1Cc1ccco1,6.5µM*,nt,7.3µM*,3.3µM*,7.3µM*,5.2µM*
CCCCn1c(SCC(=O)Nc2ccc3c(c2)OCO3)nc2c1c(=O)n(C)c(=O)n2C,-7%,0%,-13%,21µM*,8%,5.8µM*
COc1cc2c(cc1OC)C1Cc3ccc(OC)c(OC)c3CN1CC2 (stereo not given),1%,-3%,3%,i,-3%,i
COc1ccc(-c2nc(-c3ccccc3OC)no2)cc1OC,?,-6%,-19%,?,-4%,6.5µM*
COc1cc(C(=O)Nc2ccc(S(=O)(=O)N3CCc4ccccc43)cc2)cc(OC)c1OC,6%,15%,-18%,?,-6%,5.8µM*
CN(C)CCNC(=O)c1cccc2[nH]c(-c3ccncc3)nc12,26%,?,?,i,-9%,i
COc1ccc(-n2c(SCC(=O)NCc3ccccc3)nc3c([nH]c4ccccc43)c2=O)cc1,nt,nt,nt,i,nt,i
Cc1ccc(N2C(=O)CSC23C(=O)N(CC(=O)NC2CCCCC2)c2ccccc23)cc1C (stereo not given),nt,nt,nt,i,nt,i
Cc1ccc(C)c(Nc2nnc(-n3nc(C)cc3C)c3ccccc23)c1,nt,nt,nt,i,nt,i
Cc1ccc(C)c(NC(=O)C2CCN(c3cc(C)nc4c(-c5ccc(Cl)cc5)c(C)nn34)CC2)c1,nt,nt,nt,i,nt,i
COc1cc(O)c2c(=O)cc(-c3ccccc3)oc2c1,?,21%,1%,i,-5%,i
COc1ccc(/C=N/N2C(=N)SCC2=O)cc1,13%,0%,1%,7.3µM*,2%,2.6µM*
Cc1ccc2oc(-c3cc(NC(=O)Cc4ccccc4)ccc3Cl)nc2c1,nt,nt,nt,i,nt,i
CC(=O)c1ccc(NC(=O)c2cc(CC(C)C)nc3ccccc23)cc1,0.82µM*,-2%,-11%,i,1%,i
Cc1ccc(S(=O)(=O)n2nc(-c3ccccc3)nc2NCc2ccc(Cl)cc2)cc1,nt,nt,nt,i,nt,?
N#CC1=C(SCC(=O)c2ccccc2)NC2=C(C(=O)CCC2)C1c1ccco1 (stereo not given),8.9µM*,15µM*,4.6µM*,18µM*,?,?
CSc1nc2ccc3nc(NC(=O)c4ccc(C)cc4)sc3c2s1,-7%,-3%,11%,i,23%,i
Cc1nc(N)nc(N)c1-c1ccc([N+](=O)[O-])cc1,17%,14%,10µM*,i,-2%,i
Clc1ccc2c(N/N=C/c3ccc(Br)cc3)ccnc2c1,2.6µM*,18µM*,?,?,?,i
CCc1ccc(CNC(=O)COc2cc(=O)n(CC)c3ccccc23)cc1,nt,nt,nt,?,nt,i
CN(C)C(=O)CSc1cccc2cccnc12,?,5.2µM*,?,?,?,?
COCCn1c(-c2ccc(C)cc2)nc2oc3cc(OC)ccc3c(=O)c2c1=O,-2%,?,4%,i,11%,i
O=C(Nc1ccc(F)cc1)c1oc2ccccc2c1NC(=O)C12CC3CC(CC(C3)C1)C2,nt,nt,nt,i,nt,i
SMILES,MCF10A rerep,SW480 rereplic,HT1080 IDH1KD tx,KB-3-1 cytotox,HT1080-NT tox,KB-V1 MDR tox
CC1=Nc2cc(C(=O)NC3CCCC3)ccc2Sc2ccc(Cl)cc21,nt,nt,nt,3.3µM*,nt,3.7µM*
COc1cc2c(c(OC)c1OC)-c1ccc(NCc3ccccc3)c(=O)cc1C(NC(C)=O)CC2 (stereo not given),nt,nt,2.3µM*,1.2µM*,3.7µM*,i
CCOC(=O)c1cccc(Nc2nc(-c3cccnc3)nc3ccccc23)c1,23µM*,?,?,?,21µM*,?
O=C1NC(Cc2c[nH]c3ccccc23)C(=O)N1CCOc1ccc(F)cc1 (stereo not given),6%,-3%,-1%,i,-21%,i
O=C(OCc1ccccc1F)c1ccc(-c2nnn(Cc3ccccc3)n2)cc1,nt,nt,nt,i,nt,?
CN(C)CCCN(C(=O)c1ccc2c(c1)OCCO2)c1nc2cc3c(cc2s1)OCO3,4%,?,7%,i,-8%,i
N#Cc1ccc(C(=O)CSc2nnc(-c3ccc(C(F)(F)F)cn3)s2)cc1,26%,3.3µM*,10%,i,12%,i
C=CCC[C@@H](Cc1ccc(F)cc1)C(=O)OC[C@@H](Cc1c[nH]c2ccccc12)NC(=O)[C@H](CC=C)CC(=O)N(CCO)Cc1ccccc1,23µM*,?,?,?,16µM*,21µM*
COCC(C)n1c(C)cc(C(=O)CN2c3cccc4cccc(c34)S2(=O)=O)c1C (stereo not given),-8%,3%,1%,i,0%,i
Nc1ccn([C@@H]2O[C@H](CO)[C@H](O)C2(F)F)c(=O)n1,7%,?,nt,nt,nt,nt
O=C(Nc1ccccc1)OCc1cc(-c2ccccc2Cl)on1,26µM*,-5%,-14%,i,-21%,i
COc1cccc(/C=N/Nc2ncnc3c2ncn3Cc2ccccc2)c1O,?,?,?,?,-14%,0.52µM*
CN(C)CCCN(C(=O)/C=C/c1cccs1)c1nc2ccc(F)cc2s1,23µM*,?,?,21µM*,9.2µM*,18µM*
CCN(CC)CCN1C(=O)/C(=C\c2ccc(Cl)c([N+](=O)[O-])c2)SC1=Nc1ccc(OC)cc1,?,3.7µM*,3.3µM*,?,2.6µM*,i
Nc1nc(N)c2cc(Sc3ccc4ccccc4c3)ccc2n1,16µM*,?,5.8µM*,21µM*,8.2µM*,i
COc1ccc(NC(=O)CN(Cc2ccccc2)S(C)(=O)=O)c(OC)c1,-15%,-1%,3%,i,0%,i
O=c1cc(O)c2c(=O)n(-c3ccccc3)c3c(c2o1)CCCCC3,?,-12%,0%,i,-2%,16µM*

# Compound activity from PubChem.
